Our source for the inhibition values is PubChem BioAssay AID743445 (Broad Institute, 2014).

In all, about 310,000 compounds went through this assay and about 1,700 (0.55%) were called active. The sample as a whole holds a higher share of actives than the screen did. A number with no mark means an inactive call. Cut-off read from the data, not from the text of the source: active = inhibition above about 50%; inactive = the rest.

Histone-lysine N-methyltransferase NSD2 (Homo sapiens), sequence (O96028 whole entry, looked up): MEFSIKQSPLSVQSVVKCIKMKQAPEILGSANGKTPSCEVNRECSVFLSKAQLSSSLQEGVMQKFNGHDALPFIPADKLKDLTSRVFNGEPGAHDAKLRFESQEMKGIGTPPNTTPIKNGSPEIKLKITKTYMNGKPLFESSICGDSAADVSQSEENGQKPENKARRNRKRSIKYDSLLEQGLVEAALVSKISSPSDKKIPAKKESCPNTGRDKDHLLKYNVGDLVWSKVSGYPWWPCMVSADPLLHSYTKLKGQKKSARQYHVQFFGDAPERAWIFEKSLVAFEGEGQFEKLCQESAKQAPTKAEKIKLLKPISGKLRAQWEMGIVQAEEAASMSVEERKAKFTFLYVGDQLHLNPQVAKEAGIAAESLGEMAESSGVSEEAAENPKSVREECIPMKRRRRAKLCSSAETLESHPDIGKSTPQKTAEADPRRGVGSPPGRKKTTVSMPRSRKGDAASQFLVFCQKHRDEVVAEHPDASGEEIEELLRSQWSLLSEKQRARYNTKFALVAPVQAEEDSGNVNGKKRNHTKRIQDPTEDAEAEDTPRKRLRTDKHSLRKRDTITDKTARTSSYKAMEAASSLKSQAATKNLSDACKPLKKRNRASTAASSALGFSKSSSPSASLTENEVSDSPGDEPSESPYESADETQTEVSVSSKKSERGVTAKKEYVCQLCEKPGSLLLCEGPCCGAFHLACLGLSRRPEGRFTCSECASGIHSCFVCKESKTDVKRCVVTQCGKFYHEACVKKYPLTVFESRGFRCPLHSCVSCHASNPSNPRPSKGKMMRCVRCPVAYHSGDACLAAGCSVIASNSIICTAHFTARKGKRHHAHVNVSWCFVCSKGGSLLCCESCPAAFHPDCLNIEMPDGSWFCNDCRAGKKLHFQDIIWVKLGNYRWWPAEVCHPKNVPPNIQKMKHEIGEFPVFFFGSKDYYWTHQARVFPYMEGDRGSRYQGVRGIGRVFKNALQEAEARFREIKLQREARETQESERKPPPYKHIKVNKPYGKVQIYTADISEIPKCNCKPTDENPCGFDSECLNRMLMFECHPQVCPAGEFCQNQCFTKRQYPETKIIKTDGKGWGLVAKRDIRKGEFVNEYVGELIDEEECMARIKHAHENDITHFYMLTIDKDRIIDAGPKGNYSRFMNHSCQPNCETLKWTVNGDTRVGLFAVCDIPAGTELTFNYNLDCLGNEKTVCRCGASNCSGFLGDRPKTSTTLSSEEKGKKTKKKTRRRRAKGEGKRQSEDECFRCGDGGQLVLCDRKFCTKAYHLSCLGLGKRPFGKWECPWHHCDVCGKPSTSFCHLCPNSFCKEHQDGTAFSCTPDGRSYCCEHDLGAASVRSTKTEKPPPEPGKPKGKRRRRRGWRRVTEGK

The assay has as its target Histone-lysine N-methyltransferase NSD2 (Homo sapiens) (UniProt O96028). Nature of the assay: NSD2 histone methyltransferase inhibitors, primary screen, biochemical, AlphaScreen, single concentration, set 2 (AID 743445). The note with it: NSD2 peptide methylation, 120 min, at 12.5 µM, hits give high values. A general note: Bead proximity is the source of the signal in Alpha formats.
Turning to `Cc1c(C(=O)O)cccc1-n1c(C)cc(/C=C2\C(=O)NC(=O)N(c3ccc4c(c3)OCO4)C2=O)c1C`, the inhibition is 65.9% (active).
For `COc1cccc(N2C(=O)NC(=O)/C(=C\c3cn(C)c4ccccc34)C2=O)c1`, the inhibition was 1.25%.
With `Cc1cc(N2C(=O)C3CCCN3C2c2ccc(Cl)c(Cl)c2)no1` (stereo not given) the figure was 84.4% (active).
With `O=c1c2ccccc2[nH]c(=S)n1-c1cccc(Cl)c1`, the inhibition was -7.59%.
With `c1cc2c(c(NC3=NCCCS3)c1)CCCC2` the figure was 8.89%; with `CC(=O)OC1C2(CC3N4C(=O)C5(CO)SSC4(CC31O)C(=O)N5C)OC(C)C(C)(C)C2=O` (stereo not given), 133% (active).
With `CC12CCC(O)CC1CCC1C2CCC2(C)C(C(=O)CC(O)C(F)(F)F)CCC12` (stereo not given) the figure was -0.54%; with `O=P(OC1=CCCCC1)(c1ccccc1)c1ccccc1`, 1.12%.
With `Cc1cc(/C=C2/C(=O)NC(=O)N(Cc3ccco3)C2=O)c(C)n1-c1ccc(C(=O)O)cc1` the figure was 36.8%; with `O=C1NC(=O)N(c2ccc(F)cc2)C(=O)/C1=C/c1ccc2c(c1)CCCN2Cc1ccccc1`, 16.6%.
In the case of `C[C@]12CCCCC1=CC(=O)C1C2CC[C@@]2(C)C1C[C@@H](F)[C@@H]2O` (stereo not given in full), the inhibition was -1.58%.
As to `O=C1NC(=O)C(Cc2ccccc2)C(=O)N1`, the inhibition was -1.35%.
With `O=C(c1ccccc1)C(O)(CN1CCCCC1)c1ccccc1` (stereo not given) the figure was 1.13%.
With `CO[C@H]([C@H](C)/C=C/N(C)C=O)[C@@H](C)C(=O)CC[C@H](C)[C@H](O)[C@H](C)[C@H]1OC(=O)/C=C/C(C)=C/[C@H](O)[C@H](OC)C[C@@H]2C=CC[C@@H](C[C@H](OC)[C@@]3(CO3)[C@@H](OC)C[C@@H](OC)[C@@H]1C)O2` the figure was -2.92%.
With `O=c1c2ccccc2nc(CBr)n1-c1ccc(Cl)cc1` the figure was -1.22%; with `CC(=O)C1(O)CCC2C3CCC4=C(Cl)C(=O)CCC4(C)C3CCC21C` (stereo not given), -5.24%; with `CC(=CCOc1ccc2ccc(=O)oc2c1)C1=CC(=O)C(C)(C)O1`, 0.448%.
For the compound `O=C1NC(=O)C(CCOc2ccccc2)(CCc2ccccc2)C(=O)N1`, the inhibition is 1.16%.
`COc1ccc(CN2C(=O)NC(=O)/C(=C\c3ccc(OC)c(OC)c3OC)C2=O)cc1`: the inhibition is 1.88%.
With `COc1ccc(C2C=C(C)Oc3c2c(=O)oc2ccccc32)cc1OC` (stereo not given) the figure was 1.06%; with `COc1cccc(N2C(=O)NC(=O)/C(=C\c3ccc([N+](=O)[O-])s3)C2=O)c1`, 59% (active).
As to `O=C1NC(=O)N(c2ccccc2)C(=O)/C1=C/c1ccc([N+](=O)[O-])s1`, the inhibition is 73.4% (active).
For the compound `CCN1C(=O)NC(=O)C2(CCCC2)C1=O`, the inhibition was 27.8%.
With `CCC(C)(O)C(=O)OC1C(=O)OC2CC3C(C)=CC(=O)C(O)C3(C)C3C4(O)OCC23C1C(C)C4O` (stereo not given) the figure was -0.572%; with `Cc1ccccc1N1C(=O)NC(=O)/C(=C\c2cc(C)n(C)c2C)C1=O`, 5.19%.

What is called inhibition is the change of the read-out against control, counted positive when it falls.
